# Test results: PubChem BioAssay (NCATS)
# Records with an inconclusive call do not appear. A call without a number means that no potency is given here. A structure can be active in one record and inactive in another. Active and inactive are the calls of the source. Unless noted, calls follow the shape of the dose curve; as a rule, active = well fitted curve in the direction sought with a large enough effect; inconclusive = small, poorly fitted or top-dose-only effect, or another doubt; inactive = no such curve, though single readings can be large; an effect the other way counts as inactive or inconclusive.
# Legend:
# [1] = High-throughput drug toxicity screening in the BPDCN cell line Gen2.2 (AID 1224824; call rule not given here;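 also: cells exposed to compounds for 48 h before reading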); conditions: Gen2.2 BPDCN cells; at 45.8 µM (top of the series)
# Outline: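 Seed 500 exponentially growing Gen2.2 cells/well; add compounds by pin tool; incubate 48 h, 37 °C, 5% CO2; add CellTiter-Glo, 15 min RT; read luminescence. % activity vs DMSO (100%) and bortezomib (0%).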
# [2] = High-throughput drug toxicity screening in the BPDCN cell line Cal-1 (AID 1224825; call rule not given here); conditions: Cal-1 BPDCN cell viability, qHTS; at 45.8 µM (top of the series)
# Outline: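 Percent activity derived from CellTiter-Glo luminescence, scaling DMSO to 100% and 9.2 uM final bortezomib to 0%. BPDCN Cal-1 cells (500/well, RPMI plus 10% FBS) incubated with compounds 48 hours at 37C before reading.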
# [3] = qHTS assay for measurement of the activity of small molecule inhibitors on Zika virus induced Caspase-3 activity in human astrocytoma cells (AID 1224859)
# Outline: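 Caspase activation in ZIKV-infected SNB-19 cells (2 FFU/cell, 6 h) measured by Caspase-Glo 3/7 luminescence after 30 min RT; compound pre-incubated 1 h; normalised to uninfected and infected controls.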
# [4] = qHTS Screen of the MIPE 4.0 Collection Against Ewings Sarcoma (RDES) (AID 1259252); also: nearly all actives have a fitted effect of over 35% in size; also: potency is read from the fitted curve at half-maximal effect
# Outline: (§1)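 CellTiter-Glo luminescence after 48 h compound exposure (titration) gave viability; percent activity used DMSO-treated cells as no inhibition and medium-only wells as full inhibition. Cells grown in RPMI/5% FBS, dosed 4 h post-seeding.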
# [5] = Identifying Small Molecule Inhibitors of Pancreatic Cancer Stem Cells (A278, Adherent) (AID 1259361); also: nearly all actives have a fitted effect of over 35% in size
# Outline: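 Cytotoxicity read by CellTiter-Glo luminescence after 48 h compound exposure at 37C; percent activity scaled between DMSO-treated cells and cell-free wells. Spheroid formats used cells pre-formed 14 days in stem cell media on hydrogel.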
# [6] = P-glycoprotein substrates identified in KB-8-5-11 adenocarcinoma cell line, qHTS therapeutic library screen (AID 1346987); also: nearly all actives have a fitted effect of over 65% in size; also: potency is read from the fitted curve at half-maximal effect
# Outline: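 Human cervical adenocarcinoma KB-8-5-11 cells, selected in colchicine to over-express P-gp and assayed without it, were exposed for 72 h to titrated compounds. An ATP-based luminescent viability signal gave AC50.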
# [7] = qHTS Screen of the MIPE 4.0 Collection Against Ewings Sarcoma (TC71) (AID 1259253); also: nearly all actives have a fitted effect of over 40% in size; also: potency is read from the fitted curve at half-maximal effect
# Outline: as §1
# [8] = qHTS Screen of the MIPE 4.0 Collection Against Ewings Sarcoma (EW8) (AID 1259255); also: nearly all actives have a fitted effect of over 35% in size
# Outline: as §1
# [9] = Natriuretic polypeptide receptor (hNpr1) antagonism - Pilot counterscreen GloSensor control cell line (AID 1347045; calls by dose curve)
# Outline: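 The SNP-driven cGMP luminescence signal (50 uM, 20 min, room temperature) was measured in GloSensor HEK293 control cells. Compounds were tested as a LOPAC titration series and preincubated for 30-50 min.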
# [10] = target: Atrial natriuretic peptide receptor 1 (Homo sapiens) (UniProt P16066); test: Natriuretic polypeptide receptor (hNpr1) antagonism - Pilot screen (AID 1347049; calls by dose curve;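 also: HEK293 cells with hNpr1 and GloSensor cGMP luciferase stimulated by 0.1 nM hNppA; agonist-evoked cGMP luminescence read 20 min after hNppA addition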)
# Chain of Atrial natriuretic peptide receptor 1 (Homo sapiens) (P16066 whole entry, looked up): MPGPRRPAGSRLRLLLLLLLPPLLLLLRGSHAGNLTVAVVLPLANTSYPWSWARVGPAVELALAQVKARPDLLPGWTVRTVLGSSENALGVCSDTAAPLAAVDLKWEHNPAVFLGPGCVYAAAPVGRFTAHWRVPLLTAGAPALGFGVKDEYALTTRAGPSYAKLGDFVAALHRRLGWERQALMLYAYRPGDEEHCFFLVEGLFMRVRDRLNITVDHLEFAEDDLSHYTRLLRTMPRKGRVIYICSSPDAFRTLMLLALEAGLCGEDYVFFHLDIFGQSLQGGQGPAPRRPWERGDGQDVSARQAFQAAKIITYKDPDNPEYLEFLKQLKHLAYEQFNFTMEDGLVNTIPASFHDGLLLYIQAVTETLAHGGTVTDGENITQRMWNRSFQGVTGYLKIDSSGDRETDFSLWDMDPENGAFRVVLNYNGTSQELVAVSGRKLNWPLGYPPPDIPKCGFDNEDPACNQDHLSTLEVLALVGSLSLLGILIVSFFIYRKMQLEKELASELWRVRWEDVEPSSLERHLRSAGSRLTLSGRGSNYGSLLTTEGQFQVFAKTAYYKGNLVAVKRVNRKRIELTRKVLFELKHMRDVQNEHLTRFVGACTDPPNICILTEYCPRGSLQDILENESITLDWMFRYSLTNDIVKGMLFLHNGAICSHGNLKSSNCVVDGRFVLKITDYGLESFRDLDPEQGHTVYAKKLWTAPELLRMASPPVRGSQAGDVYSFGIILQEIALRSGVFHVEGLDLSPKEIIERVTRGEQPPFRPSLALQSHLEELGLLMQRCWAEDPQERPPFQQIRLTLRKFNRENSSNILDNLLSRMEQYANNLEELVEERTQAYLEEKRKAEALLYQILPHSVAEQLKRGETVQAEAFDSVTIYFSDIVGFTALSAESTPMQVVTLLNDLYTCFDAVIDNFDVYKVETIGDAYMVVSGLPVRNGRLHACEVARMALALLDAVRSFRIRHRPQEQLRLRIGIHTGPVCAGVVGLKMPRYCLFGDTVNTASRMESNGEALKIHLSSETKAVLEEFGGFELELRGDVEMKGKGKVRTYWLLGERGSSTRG
# Outline: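 Receptor antagonism read as cGMP-dependent luminescence in hNpr1/pGS-40F HEK293 cells: pre-read after 30 min compound exposure, post-read 20 min after hNppA agonist at 0.1 nM final, all at room temperature, protected from light; A-71915 titration as control.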
# [11] = Identifying Small Molecule Inhibitors of Pancreatic Cancer Stem Cells (Panc1, Spheroid) (AID 1259359);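 also: compound exposure lasted 48 h before reading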
# Outline: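 Spheroids grown 14 days in stem cell media on hydrogel-coated nonadherent plates; 2D lines seeded directly. Compounds added after 4 h attachment, 48 h at 37C, 5% CO2; CellTiter-Glo luminescence normalized to DMSO (no inhibition) and no-cell wells (full inhibition).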
# [12] = P-glycoprotein substrates identified in KB-3-1 adenocarcinoma cell line, qHTS therapeutic library screen (AID 1346986); also: nearly all actives have a fitted effect of over 60% in size
# Outline: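 Dose-response cytotoxicity, KB-3-1 vs P-gp-high KB-8-5-11, no colchicine in assay medium. Read: CellTiter-Glo at 72 h.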
# [13] = qHTS assay to identify small molecule inhibitors of chordoma cells - UCH-1 (AID 1259355); also: nearly all actives have a fitted effect of over 55% in size; also: potency is read from the fitted curve at half-maximal effect
# Outline: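 800 cells/well, overnight attach; compounds pinned at 15 concs, then auranofin/camptothecin/doxorubicin/rubitecan/topotecan combo added; 48hr 37 C, 5% CO2; CellTiter-Glo, 30min RT, luminescence.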
# [14] = qHTS assay to identify small molecule inhibitors of chordoma cells - UCH-2 (AID 1259356)
# [15] = qHTS assay for measurement of the activity of small molecule inhibitors on Zika virus induced Caspase-3 activity in human iPSC derived neural progenitor cells (hNPCs) (AID 1224857); also: nearly all actives have a fitted effect of over 65% in size
# Outline: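 Zika virus (2 FFU/cell) infection of human iPSC-derived NPCs, 6 h, following 1 h compound preincubation. Read-out: Caspase-Glo 3/7 luminescence.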
smiles,measurement,setting,value
CNC(=O)c1ccc(N2C(=S)N(c3ccc(C#N)c(C(F)(F)F)c3)C(=O)C23CCC3)cc1F,"cell viability, % of control (lower = more cytotoxic)",[1],16.5%
same,viability (% of control),[2],7.78%
same,outcome,[3],inactive
same,Potency,[4],20.9 µM (active)
same,IC50 (viability decrease),[5],23.5 µM (active)
same,Potency,[6],inactive
Cc1cccc(C)c1NC(=O)CN1CCCC1=O,"cell viability, % of control (lower = more cytotoxic)",[1],116%
same,viability (% of control),[2],110%
same,outcome,[3],inactive
same,Potency,[4],inactive
same,Potency,[7],inactive
same,Potency,[8],inactive
same,Potency,[6],inactive
same,Potency,[9],inactive
same,Potency,[10],inactive
Cc1cc(SCc2sc(-c3ccc(C(F)(F)F)c(F)c3)nc2C)ccc1OCC(=O)O,"cell viability, % of control (lower = more cytotoxic)",[1],144%
same,viability (% of control),[2],109%
same,Potency,[7],23.5 µM (active)
same,outcome,[11],inactive
same,IC50 (viability decrease),[5],inactive
same,Potency,[12],inactive
OCCOc1ccccc1,outcome,[3],inactive
same,Potency,[13],inactive
same,Potency,[14],inactive
same,Potency,[6],inactive
O=C(O)P(=O)(O)O,Potency,[12],inactive
same,Potency,[6],inactive
CCCN1CCC[C@@H]2Cc3[nH]ncc3C[C@H]21,outcome,[3],inactive
same,Potency,[14],inactive
same,Potency,[6],inactive
same,Potency,[9],inactive
same,Potency,[10],inactive
O=c1[nH]c2ccccc2n1C1CCN(CCCC(c2ccc(F)cc2)c2ccc(F)cc2)CC1,Potency,[15],inactive
same,Potency,[14],inactive
NP(N)(=O)NC(=O)c1ccc(F)cc1,outcome,[3],inactive
same,Potency,[13],inactive
same,Potency,[14],inactive
same,Potency,[6],inactive
Cc1ncc(CNC(=O)N(CCCl)N=O)c(N)n1,Potency,[15],inactive
same,Potency,[13],inactive
same,Potency,[14],inactive
same,Potency,[6],inactive
same,Potency,[9],inactive
same,Potency,[10],inactive
CCN(CC)CCN1C(=O)CN=C(c2ccccc2F)c2cc(Cl)ccc21,outcome,[3],inactive
same,Potency,[13],inactive
same,Potency,[14],inactive
CC(=O)[C@H]1CC[C@H]2[C@@H]3CC[C@H]4C[C@H](O)CC[C@]4(C)[C@H]3C(=O)C[C@]12C,outcome,[3],inactive
same,Potency,[13],inactive
same,Potency,[14],inactive
same,Potency,[9],inactive
same,Potency,[10],inactive
O=C1NCN(c2ccccc2)C12CCN(CC1COc3ccccc3O1)CC2 (stereo not drawn),Potency,[13],inactive
same,Potency,[14],inactive
same,Potency,[9],inactive
same,Potency,[10],inactive
CC(C)(C)CC(C)(C)c1ccc(O)cc1,Potency,[13],inactive
same,Potency,[14],inactive
same,Potency,[6],inactive
CC[C@@H](CO)NC(=O)[C@@H]1C=C2c3cccc4c3c(cn4C)C[C@H]2N(C)C1,Potency,[6],20.6 µM (active)
same,Potency,[9],inactive
same,Potency,[10],inactive
c1ccc2c(c1)OCC(C1=NCCN1)O2 (stereo not drawn),Potency,[13],31.6 µM (active)
same,Potency,[6],inactive
COc1ccc(Cc2nccc3cc(OC)c(OC)cc23)cc1OC,Potency,[13],inactive
same,Potency,[14],inactive
same,Potency,[6],880 nM (active) and inactive
CO[C@]12CC[C@@]3(C[C@@H]1[C@](C)(O)C(C)(C)C)[C@@H]1Cc4ccc(O)c5c4[C@@]3(CCN1CC1CC1)[C@H]2O5,outcome,[3],inactive
c1ccc2c(c1)Nc1ccccc1S2,outcome,[3],inactive
same,Potency,[13],inactive
same,Potency,[14],inactive
same,Potency,[6],inactive
CC1OC(C)OC(C)O1 (stereo not drawn),Potency,[13],inactive
same,Potency,[14],inactive
C[C@]12C/C(=C/O)C(=O)C[C@@H]1CC[C@@H]1[C@@H]2CC[C@@]2(C)[C@H]1CC[C@]2(C)O,outcome,[3],inactive
same,Potency,[13],inactive
same,Potency,[14],inactive
same,Potency,[6],inactive
